Values joined by “and” are separate entries in the source; they are usually repeats but may differ in a detail not shown here. Equal entries are not always repeated. Hit rate of the full screen: of about 5,500 compounds, about 2,000 (36%) were called active. Inconclusive results (about 18%) are left out. Cut-off read from the data, not from the text of the source: active = normalized growth mostly below about 0.91 (no sharp cut-off); inconclusive = no clear call, values can overlap the other calls; inactive = mostly above about 0.92. The list shows a part of the results.
Test: chemical genetic growth profiling, strain panel (AID 1159580);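 note: tested at 20 µM; growth read once vehicle control cultures reached saturation at 30 °C; 1 = growth at the plate median or of vehicle wells; lower values mean less growth of the strain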
Details: S. cerevisiae deletion strains, growth OD

Measured: normalized growth

Cc1c(N(C)CS(=O)(=O)O)c(=O)n(-c2ccccc2)n1C
inactive: locus YAL021C, strain ccr4, stronger effect = lower value 1.01 | locus YAL026C, strain drs2, stronger effect = lower value 1.01 | locus YAL030W, strain snc1, stronger effect = lower value 1.01 | locus YBL061C, strain skt5, stronger effect = lower value 1.01 | locus YBR009C, strain hhf1, stronger effect = lower value 1 | locus YBR021W, strain FUR4, stronger effect = lower value 0.991 | locus YBR023C, strain chs3, stronger effect = lower value 1.01 | locus YBR171W, strain sec66, stronger effect = lower value 1.02 | locus YBR229C, strain ROT2, stronger effect = lower value 0.989 | locus YBR231C, strain swc5, stronger effect = lower value 1.02 | locus YBR279W, strain paf1, stronger effect = lower value 1.04 | locus YCL011C, strain gbp2, stronger effect = lower value 1.01 | locus YCL016C, strain dcc1, stronger effect = lower value 1.01 | locus YCL029C, strain bik1, stronger effect = lower value 0.992 | locus YCL061C, strain MRC1, stronger effect = lower value 1.01 | locus YCL069W, strain vba3, stronger effect = lower value 1.01 | locus YCR088W, strain abp1, stronger effect = lower value 1.01 | locus YDL005C, strain med2, stronger effect = lower value 1.01 | locus YDL035C, strain GPR1, stronger effect = lower value 1 | locus YDL040C, strain nat1, stronger effect = lower value 1.01 | locus YDL074C, strain BRE1, stronger effect = lower value 1.06 | locus YDL101C, strain DUN1, stronger effect = lower value 1 | locus YDL134C, strain PPH21, stronger effect = lower value 0.979 | locus YDL185W, strain tfp1, stronger effect = lower value 0.992 | locus YDL192W, strain arf1, stronger effect = lower value 0.982 | locus YDR001C, strain nth1, stronger effect = lower value 1.01 | locus YDR069C, strain doa4, stronger effect = lower value 1.01 | locus YDR101C, strain arx1, stronger effect = lower value 1.03 | locus YDR137W, strain rgp1, stronger effect = lower value 1.01 | locus YDR159W, strain sac3, stronger effect = lower value 1 | locus YDR162C, strain NBP2, stronger effect = lower value 0.987 | locus YDR195W, strain ref2 1.01 | locus YDR297W, strain sur2, stronger effect = lower value 1.01 | locus YDR318W, strain mcm21, stronger effect = lower value 0.976 | locus YDR334W, strain swr1, stronger effect = lower value 1.01 | locus YDR335W, strain msn5, stronger effect = lower value 1.01 | locus YDR388W, stronger effect = lower value 0.982 | locus YDR392W, strain spt3, stronger effect = lower value 1.01 | locus YDR502C, strain sam2, stronger effect = lower value 1 | locus YEL003W, strain gim4, stronger effect = lower value 1.01 | locus YEL037C, strain rad23, stronger effect = lower value 1.01 | locus YEL061C, strain CIN8 (second series), stronger effect = lower value 1.02 | locus YEL061C, strain CIN8, stronger effect = lower value 0.999 | locus YER015W, strain faa2, stronger effect = lower value 1.01 | locus YER016W, strain bim1, stronger effect = lower value 1.01 | locus YER110C, stronger effect = lower value 0.994 | locus YER111C, strain swi4, stronger effect = lower value 1.01 | locus YER155C, strain BEM2 (second series), stronger effect = lower value 1.02 | locus YER155C, strain BEM2, stronger effect = lower value 0.992 | locus YER167W, strain BCK2, stronger effect = lower value 0.979 | locus YFR010W, strain ubp6, stronger effect = lower value 1.02 | locus YGL078C, strain dbp3, stronger effect = lower value 0.985 | locus YGL086W, strain mad1, stronger effect = lower value 0.995 | locus YGL167C, strain pmr1, stronger effect = lower value 1.01 | locus YGL173C, strain kem1, stronger effect = lower value 1.02 | locus YGL227W, strain vid30, stronger effect = lower value 1.01 | locus YGL240W, strain doc1, stronger effect = lower value 1.03 | locus YGL248W, strain PDE1, stronger effect = lower value 0.991 | locus YGL253W, strain hxk2, stronger effect = lower value 1.01 | locus YGR135W, strain pre9, stronger effect = lower value 0.96 | locus YGR252W, strain gcn5, stronger effect = lower value 0.968 | locus YHR013C, strain ard1, stronger effect = lower value 0.999 | locus YHR027C, strain rpn1, stronger effect = lower value 1.01 | locus YHR030C, strain SLT2, stronger effect = lower value 0.984 and 1 | locus YHR079C, strain IRE1 (second series), stronger effect = lower value 0.986 | locus YHR079C, strain IRE1, stronger effect = lower value 0.98 | locus YHR094C, strain hxt1, stronger effect = lower value 0.985 | locus YHR129C, strain ARP1, stronger effect = lower value 0.988 | locus YHR142W, strain chs7, stronger effect = lower value 1.02 | locus YHR200W, strain rpn10, stronger effect = lower value 0.981 | locus YIL066C, strain RNR3, stronger effect = lower value 0.998 | locus YIL073C, strain SPO22, stronger effect = lower value 0.997 | locus YIL125W, strain kgd1, stronger effect = lower value 0.993 | locus YIR030C, strain dcg1, stronger effect = lower value 0.982 | locus YJL092W, strain hpr5, stronger effect = lower value 1.01 | locus YJL095W, strain BCK1 (second series), stronger effect = lower value 1.02 | locus YJL095W, strain BCK1, stronger effect = lower value 1 and 0.996 | locus YJL115W, strain asf1, stronger effect = lower value 1 | locus YJL129C, strain trk1, stronger effect = lower value 1.01 | locus YJL134W, strain LCB3, stronger effect = lower value 0.986 | locus YJL154C, strain vps35, stronger effect = lower value 1.01 | locus YJL164C, strain tpk1, stronger effect = lower value 1.01 | locus YJL166W, strain qcr8, stronger effect = lower value 1.02 | locus YJL168C, strain set2, stronger effect = lower value 0.989 | locus YJL187C, strain SWE1 (second series), stronger effect = lower value 0.997 | locus YJL187C, strain SWE1, stronger effect = lower value 1.01 | locus YJR043C, strain POL32, stronger effect = lower value 1 | locus YJR066W, strain TOR1, stronger effect = lower value 0.946
